The values below come from PubChem BioAssay (EPA / NIEHS).

Where “and” joins values, the source holds several entries; their conditions need not be identical. Identical values can stand only once. Records with an inconclusive call do not appear. Calls of active or inactive are those of the source. The calls were made as follows, unless noted: active = hit-call score of the fitted dose curve at least 0.9, where 1 is the maximum; inactive = score below 0.9.

Assay [1] is described as follows: CCTE_Mundy_HCI_Cortical_NOG_BPCount: CCTE's Neurite Outgrowth Assay in rat cortical cells for Branch Point Count, Mundy Lab (AID 2284237).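 As to AC50: branch points counted about two days after chemical exposure.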 In outline:
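Measured 50.33 h after dosing, this morphology endpoint uses rat primary cortical cultures labelled for betaIII-tubulin. Branch points are quantified by high-content imaging, with DMSO as negative control and baseline.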

Assay [2] in a line: CCTE_Mundy_HCI_hNP1_Casp3_7: CCTE's Caspase-Glo 3/7 Assay in human neuroprogenitor cells for Apoptosis, Mundy Lab (AID 2284240). An outline of the steps:
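Apoptosis is scored by activated caspase-3/7 luminescence in WA09-derived neural progenitor cells, measured 26.5 h after chemical dosing. Values represent gain of signal relative to DMSO vehicle.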

The nature of assay [3]: CCTE_Mundy_HCI_hNP1_CellTiter: CCTE's Cell Titer-Glo 2 Assay in human neuroprogenitor cells for Viability, Mundy Lab (AID 2284241; active = hit-call score of the fitted dose curve at least 0.9, where 1 is the maximum). In outline: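 Human neural progenitor cells (hNP1, WA09-derived) were plated on poly-L-ornithine/laminin and grown 40 to 44 hours at 37 °C, 5% CO2 before chemical addition. Twenty-four hours later, ATP was measured by CellTiter-Glo luminescence; loss of signal versus DMSO indicates reduced viability.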
For orientation: Cellular ATP, detected with luciferase, serves as a proxy for viable cell number.

Assay [4] in a line: IUF_NPC2a_radial_glia_migration_120hr: Leibniz Research Institute for Environmental Medicine (IUF) 120-hour Neural Progenitor Cell Migration Assay for Radial Glia Migration (NPC2a) (AID 2284298). In outline:
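Hoechst-stained nuclei imaged at 120 h; algorithm maps sphere core by densest nuclei, sets migration edge at density threshold, gives radial glia migration distance (um) per well vs DMSO. hNPC spheres (0.3 mm), PDL/laminin, DMEM/F12 3:1 + 1% N2.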

Assay [5] is described as follows: IUF_NPC2a_radial_glia_migration_72hr: Leibniz Research Institute for Environmental Medicine (IUF) 72-hour Neural Progenitor Cell Migration Assay for Radial Glia Migration (NPC2a) (AID 2284299). In outline:
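Single 0.3 mm neurospheres were plated per well in N2 differentiation medium and exposed from the start of differentiation. After 72 hours, brightfield images were taken and radial glia migration from the sphere core edge was measured manually in four directions, averaged per well.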

Assay [6] can be described thus: IUF_NPC2b_neuronal_migration_120hr: Leibniz Research Institute for Environmental Medicine (IUF) 120-hour Neural Progenitor Cell Migration Assay for Neuron Migration (NPC2b) (AID 2284300). An outline of the steps: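 hNPC spheres, PDL/laminin, DMEM:F12 3:1 + 1% N2, 37C/5% CO2; 7 concentrations + solvent control (DMSO ≤0.1%), 5 d exposure, half-feed day 3. Fix 120 h, TUBB3 ICC, HCI: mean neuron migration distance ÷ glia distance.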

Assay [7] can be described thus: IUF_NPC5_oligodendrocyte_differentiation_120hr: Leibniz Research Institute for Environmental Medicine (IUF) 120-hour Oligodendrocyte Differentiation Assay (NPC5) (AID 2284304; active = hit-call score of the fitted dose curve at least 0.9, where 1 is the maximum;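 also: primary human fetal neural progenitor spheres plated to migrate and differentiate; share of O4-positive cells among Hoechst nuclei found by CNN image analysis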). In outline:
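hNPC spheres, fetal cortex GW 16-19; PDL/laminin, DMEM:F12 3:1 + 1% N2, 37C/5% CO2; 7 concentrations + solvent control, 5 d exposure, half-change day 3. Readout: %O4+ of Hoechst+ nuclei in migration area, CNN classification; DMSO baseline.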

Read-out in assay [8]: Collagen I, COL1A1 (gene 1277)
Put plainly: BSK_MyoF_CollagenI: BioMAP Diversity Plus: MyoF Assay for Collagen I Biomarker Activity (AID 2284238). The conditions noted are these: primary human lung fibroblasts. An outline of the steps: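 ELISA readout of Collagen I after 24 h chemical treatment of primary human lung fibroblast cultures; gain of signal scored relative to DMSO vehicle baseline.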

Read-out in assay [9]: Collagen III, COL3A1 (gene 1281)
Put plainly: BSK_MyoF_CollagenIII: BioMAP Diversity Plus: MyoF Assay for Collagen III Biomarker Activity (AID 2284239). The following applies: primary human lung fibroblasts. An outline of the steps: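 Lung fibroblast culture; 24 h compound exposure; collagen III by ELISA; gain-of-signal fit vs DMSO baseline.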

Read-out in assay [10]: Interleukin 17F (IL17F), IL17F (gene 112744)
As to the kind of experiment: BSK_BT_xIL17F: BioMAP Diversity Plus: BT Assay for Interleukin 17F (IL17F) Biomarker Activity (AID 2284243). The following applies: primary human B cells with PBMC. In outline: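 Secreted IL-17F, read on LumineX xMAP beads, was taken as the endpoint. Cultures combined human B cells and peripheral blood mononuclear cells, sampled 24 hours after dosing, with DMSO serving as negative control.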

Read-out in assay [11]: Actin alpha 1 (ACTA1), ACTA1 (gene 58)
As to the kind of experiment: BSK_MyoF_ACTA1: BioMAP Diversity Plus: MyoF Assay for Actin alpha 1 (ACTA1) Biomarker Activity (AID 2284244). The following applies: primary human lung fibroblasts. An outline of the steps:
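Cells were exposed to chemical for 24 h before a-SMA levels were quantified by ELISA in human lung fibroblasts. Increases were fitted against DMSO as negative control; parallel SRB staining (0.1% after 10% TCA fixation, 560 nm) assessed cytotoxicity.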

Read-out in assay [12]: Interleukin 2 (IL2), IL2 (gene 3558)
Put plainly: BSK_BT_xIL2: BioMAP Diversity Plus: BT Assay for Interleukin 2 (IL2) Biomarker Activity (AID 2284245). The conditions noted are these: primary human B cells with PBMC. In outline: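 The BT system combines human B cells with peripheral blood mononuclear cells. Twenty-four hours after chemical dosing, secreted IL-2 was measured with xMAP bead technology, and responses were analyzed as increases over DMSO controls.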

Read-out in assay [13]: Basic fibroblast growth factor (bFGF), FGF2 (gene 2247)
Put plainly: BSK_MyoF_bFGF: BioMAP Diversity Plus: MyoF Assay for Basic fibroblast growth factor (bFGF) Biomarker Activity (AID 2284246). The conditions noted are these: primary human lung fibroblasts. In outline: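 Chemicals are added to human lung fibroblast cultures and incubated 24 h. bFGF is then measured by ELISA, while parallel cultures receive SRB staining for total protein as a cytotoxicity check. Data are fitted upward against DMSO.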

Read-out in assay [14]: Collagen IV, COL4A1 (gene 1282)
As to the kind of experiment: BSK_MyoF_CollagenIV: BioMAP Diversity Plus: MyoF Assay for Collagen IV Biomarker Activity (AID 2284247). The conditions noted are these: primary human lung fibroblasts. An outline of the steps: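 Human lung fibroblast system, 24 h chemical exposure. Endpoint: Collagen IV by ELISA, upward fit vs DMSO.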

Read-out in assay [15]: Plasminogen activator inhibitor-1 (PAI1), SERPINE1 (gene 5054)
Put plainly: BSK_MyoF_PAI1: BioMAP Diversity Plus: MyoF Assay for Plasminogen activator inhibitor-1 (PAI1) Biomarker Activity (AID 2284256). The following applies: primary human lung fibroblasts. An outline of the steps: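 MyoF lung fibroblasts, human primary; compound 24 h; PAI-1 ELISA; positive-direction fit vs DMSO baseline; parallel SRB total-protein staining for cytotoxicity.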

Read-out in assay [16]: Interleukin-8 (IL8), CXCL8 (gene 3576)
Put plainly: BSK_MyoF_IL8: BioMAP Diversity Plus: MyoF Assay for Interleukin-8 (IL8) Biomarker Activity (AID 2284261). The following applies: primary human lung fibroblasts. An outline of the steps: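 Lung fibroblasts (human primary) → chemical exposure → 24 h → IL-8 measured by ELISA. Signal increase scored versus DMSO control.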

Read-out in another assay: Decorin, DCN (gene 1634)
As to the kind of experiment: BSK_MyoF_Decorin: BioMAP Diversity Plus: MyoF Assay for Decorin Biomarker Activity (AID 2284265). The conditions noted are these: primary human lung fibroblasts. An outline of the steps:
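ELISA readout of decorin, 24 h post-dosing; primary human lung fibroblast (MyoF) culture; gain-of-signal fit vs DMSO baseline.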

The nature of assay [17]: BSK_MyoF_SRB: Viability Assessment in the BioMAP Diversity Plus: MyoF Assay (AID 2284267).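 Also: total protein by SRB absorbance in parallel cultures as cytotoxicity measure; cells assessed 24 h after compound addition.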 The following applies: primary human lung fibroblasts. In outline:
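Confluent human lung fibroblasts were exposed to test chemicals for 24 h. Parallel wells were then fixed in 10% TCA, stained with 0.1% sulforhodamine B and measured at 560 nm. DMSO served as baseline for curve fitting.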

Read-out in assay [18]: Matrix Metallopeptidase 1 (MMP1), MMP1 (gene 4312)
As to the kind of experiment: BSK_MyoF_MMP1: BioMAP Diversity Plus: MyoF Assay for Matrix Metallopeptidase 1 (MMP1) Biomarker Activity (AID 2284268). The following applies: primary human lung fibroblasts. In outline: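 Cells: human lung fibroblasts. Exposure: 24 h chemical dosing. Detection: ELISA for MMP1. Analysis: upward fitting against DMSO negative control.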

Read-out in assay [19]: TIMP metallopeptidase inhibitor 1 (TIMP1), TIMP1 (gene 7076)
Put plainly: BSK_MyoF_TIMP1: BioMAP Diversity Plus: MyoF Assay for TIMP metallopeptidase inhibitor 1 (TIMP1) Biomarker Activity (AID 2284269). The following applies: primary human lung fibroblasts. In outline: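 TIMP-1 levels were determined by ELISA in human lung fibroblasts treated for 24 h. DMSO served as negative control and baseline for upward curve fitting.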

The term AC50 denotes the midpoint of the concentration-response curve, whichever way the signal moves. Take `CC[C@H](C)[C@H]1O[C@]2(C=C[C@@H]1C)C[C@@H]1C[C@@H](C/C=C(\C)[C@@H](O[C@H]3C[C@H](OC)[C@@H](O[C@H]4C[C@H](OC)[C@@H](NC)[C@H](C)O4)[C@H](C)O3)[C@@H](C)/C=C/C=C3\CO[C@@H]4[C@H](O)C(C)=C[C@@H](C(=O)O1)[C@]34O)O2`: the AC50 in [1] was 883 nM (active) and 1.53 µM (active); in assay [2] it was 14.3 µM (active) and 3.62 µM (active); in assay [3], 1300 nM (active); in [4], 1.1 µM (active) and 2.22 µM (active); in assay [5] it was 2.13 µM (active) and 3.89 µM (active); in assay [6], 1.07 µM (active) and 3.32 µM (active). For the same compound, the half-maximal activity concentration (AC50) in assay [7] was 305 nM (active) and 96.9 nM (active).
In the case of `CCOP(=O)(NC(C)C)Oc1ccc(SC)c(C)c1` (stereo unspecified), the compound was classed as inactive in assay [1], in [2], in assay [5] and in assay [6]. The values for the half-maximal activity concentration (AC50) in [3], in assay [4] and in assay [7] were 51000 nM (active), 33.7 µM (active) and 10.2 µM (active), respectively.
On to `CCOP(=S)(OCC)Oc1ccc([N+](=O)[O-])cc1`, for which the AC50 in assay [1] was 24.7 µM (active). Besides, the outcome in assay [2] was inactive.
Turning to `CCOP(=O)(SC(C)CC)N1CCSC1=O` (stereo unspecified), the outcome in [1], in assay [2] and in assay [3] was inactive.
As to `CC(=NC#N)N(C)Cc1ccc(Cl)nc1`, the compound was called inactive in assay [1], in assay [2], in assay [3], in assay [4], in [5] and in [6].
On to `O=[N+]([O-])c1cc(C(F)(F)F)c(Cl)c([N+](=O)[O-])c1Nc1ncc(C(F)(F)F)cc1Cl`, for which the AC50 is 0.74 µM (active) in [1]; 2520 nM (active) in [8]; 2720 nM (active) in assay [9]; 2.95 µM (active) in [2]; 2400 nM (active) in assay [3]; 1350 nM (active) in assay [10]. Besides, the concentration at half-maximal activity (AC50) is 2270 nM (active) in assay [11]; 3340 nM (active) in [12]; 3750 nM (active) in assay [13]; 2270 nM (active) in [14]; 2200 nM (active) in assay [15]; 20000 nM (active) in assay [16]. Further, the AC50 in the assay with Decorin, DCN (gene 1634) was 5880 nM (active); in [17], 2600 nM (active); in assay [18], 3250 nM (active); in assay [19], 3900 nM (active); in assay [4] it was 0.832 µM (active); in assay [5], 730 nM (active). In addition, the concentration at half-maximal activity (AC50) in [6] is 796 nM (active); in assay [7], 1.3 µM (active).
On to `C[N+]1(C)CCCCC1`, for which the compound was classed as inactive in assay [1], in assay [2], in [4], in assay [5], in [6] and in assay [7].
